# Measurements as given in PubChem BioAssay (EPA / NIEHS).
# Values joined by “and” are separate entries in the source; they are usually repeats but may differ in a detail not shown here. Equal entries are not always repeated. Active and inactive are the calls of the source. How the source made its calls: active means hit-call score of the fitted dose curve at least 0.9, where 1 is the maximum; inactive means score below 0.9.
# Experiment: ATG_EGR_CIS: Attagene CIS-FACTORIAL HepG2 Assay for human Early Growth Response 1 (EGR1) (AID 2282938)
# Details: HepG2 Attagene CIS-FACTORIAL EGR reporter mRNA; actives raise or lower the signal
# Description: ATG_CIS is a cell-based, multiplexed-readout assay that uses HepG2, a human liver cell line, with measurements taken at 24 hours after chemical dosing in a 24-well plate.ATG_EGR_CIS is one of 52 assay component(s) measured or calculated from the ATG_CIS assay. It is designed to make measurements of mRNA induction, a form of inducible reporter, as detected with fluorescence intensity signals by Reverse transcription polymerase chain reaction (RT-PCR) and Capillary electrophoresis technology.Data from the assay component ATG_EGR_CIS was analyzed into 1 assay endpoint. This assay endpoint, ATG_EGR_CIS, was analyzed with bidirectional fitting relative to DMSO as the negative control and baseline of activity. Using a type of inducible reporter, measures of mRNA for gain or loss-of-signal activity can be used to understand the reporter gene at the transcription factor-level as they relate to the gene EGR1. Furthermore, this assay endpoint can be referred to as a primary readout, because this assay has produced multiple assay endpoints where this one serves a reporter gene function. To generalize the intended target to other relatable targets, this assay endpoint is annotated to the dna binding intended target family, where the subfamily is zinc finger.
# Human liver HepG2 cells are transiently transfected with multiple reporter transcription units (MRTUs) in 6-well plates using FuGene 6 reagent (Roche; 3 ml FuGene/1 mg DNA). The MRTU constructs are regulated by a cis-regulating element (promoter). […] A major difference between the CIS and TRANS system is that in CIS activities of endogenous TFs are measured, whereas the TRANS assay evaluates changes in activities of exogenous, chimeric NR-Gal4 proteins. […] At the end of 24 hour incubation, total RNA was isolated using TriZol reagent (Invitrogen). The isolated RNA is then reverse-transcribed using oligo(dT) primer and Mo-MLV reverse transcriptase (Invitrogen) with DNAse I (Ambion) treatment for 30 min. The one-tenth of the produced cDNA was amplified by PCR using Taq DNA polymerase (Invitrogen) and two reporter sequence-specific primers. The PCR products were fluorescently labeled by primer extension with 6-arboxyfluorescein (6-FAM) 5'-labeled reporter sequence-specific primer (2 min at 95 C, 20 s at 68 C and 10 min at 72 C) and these products were digested with 5U of HpaI (New England Biolabs) for 2h at 37 C. The fragments were purified using Qiaquick PCR columns (Qiagen), analyzed on an ABI 3130xL genetic analyzer (Applied Biosystems) with peak positions identified by using a set of X-rhodamine (ROX)-labeled MapMarker1000 molecular weight standards (BioVentures). The raw capillary electrophoresis data was processed using Attagraph software (Attagene).
Structure (SMILES),outcome,AC50
Clc1cccc(Cl)c1Cl,inactive,–
Brc1c(Br)c(Br)c(Oc2c(Br)c(Br)c(Br)c(Br)c2Br)c(Br)c1Br,inactive,–
FC(F)OCC(F)(F)C(F)(F)F,inactive,–
CC(C)(C)c1cc([N+](=O)[O-])cc(C(C)(C)C)c1O,inactive,–
CC(=O)C(F)(F)C(F)(F)F,inactive,–
C[C@@H]1O[C@@H](O[C@H]2C[C@@H](O)[C@]3(CO)[C@H]4[C@H](O)C[C@]5(C)[C@@H](C6=CC(=O)OC6)CC[C@]5(O)[C@@H]4CC[C@]3(O)C2)[C@H](O)[C@H](O)[C@H]1O,–,0.0716 µM (active)
Nc1ccc(-c2ccccc2)cc1,inactive,–
CNC(=O)O/N=C/C(C)(C)S(C)(=O)=O,inactive,–
CCOC(=O)c1ccccc1S(=O)(=O)NC(=O)Nc1nc(Cl)cc(OC)n1,inactive,–
C=C(C)C(=O)OCC(CC)CCCC (stereo not given),inactive,–
NC(=O)CCl,inactive,–
Cc1cc(Cl)ccc1O,inactive,–
NNCCO,inactive,–
OC(Cc1ccccc1Cl)(Cn1[nH]cnc1=S)C1(Cl)CC1 (stereo not given),inactive,–
CCCCS(=O)(=O)Cl,inactive,–
O=S1OC[C@@H]2[C@H](CO1)[C@]1(Cl)C(Cl)=C(Cl)[C@@]2(Cl)C1(Cl)Cl (stereo not given in full),inactive,–
O=c1oc2ccccc2c(O)c1C(CC(O)c1ccc(-c2ccc(Br)cc2)cc1)c1ccccc1 (stereo not given),–,41.1 µM (active) and 17.8 µM (active)
CCCCOC(C)=O,inactive,–
CCOc1ccc(N)cc1,inactive,–
Clc1cccc(Cl)c1,inactive,–

Structure (SMILES),outcome,AC50
Cc1cccc(OP(=O)(Oc2cccc(C)c2)Oc2cccc(C)c2)c1,inactive,–
CC1CC(=O)O1 (stereo not given),inactive,–
N#CCC#N,inactive,–
CCCCCCCCCCCCOS(=O)(=O)O,inactive,–
CCCSP(=S)(OCC)Oc1ccc(Cl)cc1Cl (stereo not given),inactive,–
C[CH2][Hg][S]c1ccccc1C(=O)O,–,3.71 µM (active)
CCOP(=O)(OCC)OC(=CCl)c1ccc(Cl)cc1Cl,inactive,–
Clc1cc(C(Cl)(Cl)Cl)cnc1Cl,–,8.77 µM (active)
Oc1cccc(-c2ccccc2)c1,inactive,–
C=CCN=C=S,inactive,–
COC(F)(C(F)(F)C(F)(F)F)C(F)(C(F)(F)F)C(F)(F)F (stereo not given),inactive,–
C=CCCl,inactive,–
C=CC(F)(C(F)(F)F)C(F)(F)C(F)(F)F (stereo not given),inactive,–
O=C(N[C@H]1CN2CCC1CC2)c1ccc2c(c1)OCCO2,inactive,–
O=C(Cl)OCCOCCOC(=O)Cl,inactive,–
COc1ccc([N+](=O)[O-])cc1O,inactive,–
CC(=Cc1ccccc1)[N+](=O)[O-],inactive,–
OC(Cc1ccccc1Cl)(Cn1cncn1)C1(Cl)CC1 (stereo not given),–,47.6 µM (active)
O=C(O)CC(O)(CC(=O)O)C(=O)O,inactive,–
CC(C)CC(C)(c1ccc(O)cc1)c1ccc(O)cc1,–,17.5 µM (active)
